This excerpt belongs to a sample that is enriched for hits.
LDHA inh: inhibitors of human lactate dehydrogenase A; purified LDHA, NADH/diaphorase-resazurin fluorescence; stronger effect = lower value; hit rate 0.15% among 480,000; P00338; activity change, % (values are at about 110 or 230 µM); in the data active = activity change below about -30%; inconclusive = mostly about -25% to -30%;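 also: plate controls were DMSO wells for no effect and wells without enzyme for full effect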
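LDH5 2 nM; NADH 0.06 mM, pyruvate 0.2 mM; 200 mM Tris pH 7.4, EDTA, Tween-20; 5 min RT. Detection: diaphorase 0.133 mg/mL + resazurin 37 µM, fluorescence ex540/em590 at 0 and 20 min; normalized to enzyme-free and DMSO wells.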
S-ASM inh: blocks human secretory acid sphingomyelinase; hit rate 0.006% among 340,000; placental ASM, HMU-PC fluorogenic substrate, 60 min; Potency, µM (titrated, usually from 57.5 µM), without a hit: at the highest dose activity change, negative = inhibition, actives largely listed as inhibitors; also: potency is read from the fitted curve at half-maximal effect
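Fluorescence read-out (Ex 386 nm, Em 447 nm) after stopping the reaction at pH 10. Enzyme: ASM from human placenta; substrate HMU-PC0, 9 uM final; 60 min, 37 °C. Compound preincubation 10 min, ambient temperature.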
Mito fusion yeast: mitochondrial division inhibition or fusion activation; S. cerevisiae fusion-defective mutant growth rescue, CellTiterGlo 48 h; Potency, µM (top dose mostly 46.1 µM), for inactives: at the highest dose growth rescue (activation), most hits filed as activators; hit rate 0.23% among 320,000; AID 485298; also: potency is read from the fitted curve at half-maximal effect; % of control where 0% means no effect; nearly all actives have a fitted effect of over 45% in size
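Read-out: ATP-based luminescence (CellTiterGlo, 10 min ambient) reporting growth of fusion-defective ts yeast after 48 hours at 37C on glycerol/ethanol YPEG medium in the presence of compound.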
RGS4 inhibitor: inhibitors of human regulator of G protein signaling 4; P49798; AID 504845; Potency, µM (doses to about 114 µM), for inactives: top-dose activity change, negative = inhibition, most hits filed as inhibitors; hit rate 0.039% among 390,000; Transcreener GDP fluorescence polarization, RGS4-accelerated GTP hydrolysis; also: potency is read from the fitted curve at half-maximal effect; % is scaled to controls: 0 for no effect and ±100 for the full control effect; nearly all actives have a fitted effect of over 75% in size
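MLSMR compounds (23 nl, pin-transferred) preincubated 10 min at room temperature with a 500nM (2x) first reagent, then RGS4 at 900nM (2x) plus Transcreener GDP mix added; fluorescence polarization (620/688 nm) read before and after 90 min at 30 °C.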
mIDH1 inhibitor: blocks human mutant IDH1 R132H enzyme; Potency, µM (doses to about 76.6 µM), inactives show at the top dose activity change, negative = inhibition, hits mostly inhibitors; O75874; AID 602179; IDH1-R132H enzyme, NADPH consumption, diaphorase/resazurin fluorescence; hit rate 0.093% among 390,000; also: potency is read from the fitted curve at half-maximal effect; % is scaled to controls: 0 for no effect and ±100 for the full control effect; nearly all actives have a fitted effect of over 65% in size
Target sequence (O75874 whole entry R132H, stated change not applied): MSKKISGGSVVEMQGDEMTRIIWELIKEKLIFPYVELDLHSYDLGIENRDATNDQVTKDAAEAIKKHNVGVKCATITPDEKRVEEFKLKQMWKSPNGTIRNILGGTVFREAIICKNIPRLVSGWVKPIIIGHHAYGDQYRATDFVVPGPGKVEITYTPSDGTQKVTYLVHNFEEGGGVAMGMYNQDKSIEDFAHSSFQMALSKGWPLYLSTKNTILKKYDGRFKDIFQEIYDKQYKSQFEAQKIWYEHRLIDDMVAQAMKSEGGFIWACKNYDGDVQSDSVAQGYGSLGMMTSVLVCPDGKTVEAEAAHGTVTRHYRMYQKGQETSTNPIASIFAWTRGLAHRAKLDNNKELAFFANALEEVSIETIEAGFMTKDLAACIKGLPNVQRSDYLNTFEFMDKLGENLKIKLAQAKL
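IDH1-R132H (0.5 ug/mL dispensed) in pH 7.5 Tris buffer was preincubated 30 min with compound, then given a substrate mix of 0.016 mM NADPH and 2 mM alpha-KG for 80 min at room temperature; remaining NADPH was read by diaphorase/resazurin fluorescence.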
ClpP mod: qHTS Assay for Activators of ClpP. ATP-dependent Clp protease proteolytic subunit (Bacillus subtilis (strain 168)), P80244. purified B. subtilis ClpP, FRET peptide cleavage, 20 min. Potency, µM (top dose mostly 57.5 µM), for inactives: top-dose activity change, negative = active. hit rate 1.9% among 340,000; active = well fitted falling curve with a large enough effect; inconclusive = small, poorly fitted or top-dose-only effect; inactive = no such curve, though single readings can be large or run the other way; also: potency is read from the fitted curve at half-maximal effect; the source files actives as falling curves though it sought activators and does not explain the sign; nearly all actives have a fitted effect of over 65% in size
Target sequence (P80244 whole entry, looked up): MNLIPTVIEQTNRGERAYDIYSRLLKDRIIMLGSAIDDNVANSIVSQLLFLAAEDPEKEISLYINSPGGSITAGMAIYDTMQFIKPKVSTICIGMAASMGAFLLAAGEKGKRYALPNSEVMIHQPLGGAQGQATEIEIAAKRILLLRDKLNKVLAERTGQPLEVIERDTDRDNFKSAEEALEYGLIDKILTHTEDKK
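Purified B. subtilis ClpP, 10 microg/mL final in Tris/HCl pH8 with KCl, BSA, glycerol and Tween-20, cleaved an Abz/nitrotyrosine-quenched decapeptide. Fluorescence (ex 320, em 430) was read at 0 and 20 min at room temperature. Delta was normalized to 5.8 microM ADEP and DMSO/no-enzyme controls.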
Starred values were filed as active, the others as inactive; i = inactive; ? = inconclusive; . = no result given; ! = not confirmed by another sample; [ ] = another dose, or the depositor's remark. Unless noted, calls follow the shape of the dose curve; as a rule, active = well fitted curve in the direction sought with a large enough effect; inconclusive = small, poorly fitted or top-dose-only effect, or another doubt; inactive = no such curve, though single readings can be large; an effect the other way counts as inactive or inconclusive.

SMILES	LDHA inh	S-ASM inh	Mito fusion yeast	RGS4 inhibitor	mIDH1 inhibitor	ClpP mod
CCCc1nnc(NC(=O)CCC(=O)O)s1	-2.7	1.6%	12.6µM*	8.8%	8.3%	0.1%
Cc1c(OCCC(C)C)ccc2c(C(F)(F)F)cc(=O)oc12	6.0	.	.	.	.	.
Cc1nc2c(Br)c3nc(C(F)(F)F)[nH]c3c(Br)c2[nH]1	12.9	-3.7%	-2.3%	-19.3%	-3.1%	0.3%
CCCCn1c(N)c(N(CCOC)C(=O)c2ccc(-c3ccc(C(C)=O)cc3)o2)c(=O)[nH]c1=O	3.9	75.2%	-3.5%	-24.4%	6.0%	31.6µM*
Cc1nc(NCCO)c(C#N)c2c1COC(C)(C)C2	-7.9	9.1%	1.3%	-5.6%	1.9%	22.4µM*
Cc1cc(C(=O)CSc2nc3cc(S(N)(=O)=O)ccc3n2C)c(C)n1C1CC1	0.2	.	.	.	.	.
CNC(=O)c1ccc(OCc2coc(-c3ccc(F)cc3)n2)cc1	-4.2	.	.	.	.	.
Cc1ccc(S(=O)(=O)Nc2nc3ccccc3nc2NCc2ccco2)cc1C	-2.8	17.0%	3.8%	0.9%	-0.1%	28.2µM*
CCOc1ccc(CNC(=O)c2ccc(-c3nc(CS(=O)(=O)c4ccccc4)c(C)o3)cc2)cc1	-35.3*	.	.	-5.6%	18.4%	-16.7%
COc1cc(-c2nnc(SCC(=O)N(C(C)C)C(C)C)o2)cc(OC)c1OC	-0.9	.	.	.	.	.
CC(C)CN(C(=O)COC(=O)c1ccccc1NCc1ccco1)c1c(N)n(Cc2ccccc2)c(=O)[nH]c1=O	-5.4	i	0.2%	20.1%	0.3%	28.2µM*
Cc1nn(C)c(C(=O)NNC(=S)NCc2ccco2)c1Cl	-3.3	0.0%	-0.1%	-2.7%	3.6%	0.6%
Cc1ccc(S(=O)(=O)/N=C(/c2ccc(F)cc2)N2CCCCC2)cc1	-8.4	2.1%	3.1%	5.4%	-7.5%	31.6µM*
Cc1[nH]c2ccccc2c1-c1nc2ccccc2[nH]1	-3.1	-5.7%	19.4%	26.4%	2.1%	15.8µM*
CCOc1ccc(-c2nnc(SCC(=O)NCCC(C)C)nc2-c2ccc(OCC)c(OC)c2)cc1OC	-7.6	.	.	33.3%	-7.3%	15.8µM*
CCCCn1c(N)c(N(CCOC)C(=O)c2ccc(-c3ccc([N+](=O)[O-])cc3)o2)c(=O)[nH]c1=O	-3.2	3.7%	-1.3%	-7.2%	-1.0%	-1.0%
CCC(NC(=O)C12CC3CC(CC(C3)C1)C2)c1ccccc1 (stereo not given)	4.9	.	.	.	.	.
O=C(CSc1nc(Cl)nc2nc[nH]c12)Nc1cccc(F)c1	-4.7	.	.	.	.	.
Cc1[nH]c2ccc(C(=O)N(C)CC(=O)NC(C)(C)C)cc2c1C	-14.1	.	.	.	.	.
Cc1cccc(C2Nc3ccccc3C(=O)N2c2ccc(F)cc2)n1 (stereo not given)	-6.5	213.1%	-0.7%	3.3%	5.6%	31.6µM*
Cc1ccc2nc(NC(=O)Cc3cccs3)sc2c1	-3.7	-4.7%	1.9%	15.0%	-1.9%	-0.1%
Cc1cc(C)cc(NC(=O)CSc2nc(N)c(NC(=O)c3cccs3)c(=O)[nH]2)c1	-32.4*	-3.4%	-4.9%	-37.3%	-7.8%	-1.6%
Cc1ccc(-c2cc(C(=O)OCc3ccc(-c4ccccc4)cc3)c3ccccc3n2)cc1	2.4	.	.	.	.	.
Cc1nc2nc(COc3ccccc3)nn2c(C)c1Cl	-6.0	-1.8%	0.0%	-0.2%[11.4 µM]	-0.9%	14.1µM*
O=C(NCCCN1CCCC1=O)c1cccc(NS(=O)(=O)c2ccccc2)c1	-4.6	4.3%	-4.1%	17.6%	8.6%	35.5µM*
SMILES	LDHA inh	S-ASM inh	Mito fusion yeast	RGS4 inhibitor	mIDH1 inhibitor	ClpP mod
CCN1CCN(Cc2c(O)ccc3c(=O)c(-c4ccc(OC)c(OC)c4)c(C)oc23)CC1	-3.2	18.0%	0.8%	30.5%	1.0%	28.2µM*
CN(C)c1nc2c(Br)c(Br)c(Br)c(Br)c2[nH]1	.	.	4.11µM*	0.9%[56.9 µM]	.	.
CCOC(=O)CN(c1ccccn1)S(=O)(=O)c1ccccc1	-3.6	0.8%	-3.7%	-2.5%	-13.0%	31.6µM*
CN1\C(=C/C=C/C=C/C=[N+](C)C)C(C)(C)c2ccccc21	-0.7	?	-7.8%	-60.7%[56.9 µM]	46.5µM*	4.0%
COc1nc2cc(C)c(C)cc2nc1C(=O)Nc1ccc(Br)cc1	-7.5	.	.	.	.	.
CN(CC(=O)Nc1ccc(F)cc1)C(=O)CCc1nc2sc3c(c2c(=O)[nH]1)CCCC3	-8.6	0.1%	-1.1%	-27.4%	1.3%	-1.0%
O=c1oc2ccc3ccccc3c2cc1-c1nnc(-c2ccccc2)o1	-3.0	272.4%	3.2%	-20.6%	-2.6%	14.1µM*
Cc1ccc(C(=O)O)cc1S(=O)(=O)NCCCN1CCOCC1	-12.2	.	.	.	.	.
CNC(=S)NNC(=O)C(Sc1ccccc1)c1ccccc1 (stereo not given)	-32.0*	.	.	.	.	.
CCCCCCCCCCCCCCCC(=O)OC(CC(=O)O)C[N+](C)(C)C (stereo not given)	-0.1	?	-82.5%	18.9µM*!	29.3%	0.4%
O=C(NCc1ccco1)c1c[nH]c2ccc(S(=O)(=O)N3CCOCC3)cc2c1=O	-1.8	3.6%	-3.1%	0.6%	-0.8%	31.6µM*
Cn1c(=O)[nH]c(=O)c2c1nc(Sc1nc3ccccc3[nH]1)n2Cc1ccccc1Cl	2.8	.	.	.	.	.
COc1ccccc1C(=O)NCCSCc1ccccc1Cl	-7.3	-3.6%	3.1%	-3.3%	0.0%	7.08µM*
NC(=O)COC(=O)c1cc(-c2ccccc2)nc2ccccc12	-1.6	.	.	.	.	.
Cc1ccc(NC(NC(=O)c2ccccc2)C(Cl)Cl)cc1 (stereo not given)	21.0	.	.	.	.	.
CCCn1c(N)c(N(CCOC)C(=O)c2cc3c(s2)CCC(CC)C3)c(=O)[nH]c1=O (stereo not given)	-4.9	-0.8%	1.0%	-5.2%	0.8%	12.6µM*
Cc1cccc(-n2cnc(C(=O)NC3CCCCCC3)c2)n1	-5.7	-0.2%	6.5%	15.9%[11.4 µM]	6.3%	0.9%
COc1ccccc1CNC(=O)CSc1nc(-c2ccc(OC)c(OC)c2)cc(C(F)(F)F)n1	-6.6	.	.	5.9%	1.9%	28.2µM*
CCOc1ccc(-c2nc(CSCC(=O)NCCN3CCOCC3)c(C)o2)cc1	-1.2	3.7%	3.3%	2.6%	0.5%	31.6µM*
O=C(c1cc2ccccc2oc1=O)N(Cc1ccco1)Cc1ccco1	-2.7	.	.	.	.	.
COc1ccc(C2C(C#N)C(C#N)N3CCCN23)cc1 (stereo not given)	-3.7	3.8%	-2.9%	24.6%	1.5%	31.6µM*
Cc1ccc(OCc2cc(=O)n3oc(C)cc3n2)c(NC(=O)c2ccccc2C(F)(F)F)c1	-2.4	.	.	.	.	.
CC(=O)N1CCN(c2ccc(NC(=O)C3(c4ccccc4)CCCC3)cc2)CC1	2.2	.	.	.	.	.
CCn1nc(C(=O)OCC(N)=O)c2ccccc2c1=O	-0.3	.	.	.	.	.
